According to PubChem BioAssay AID624110 (Broad Institute, 2012):
The source made the active and inactive calls.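 The calls were made as follows: active = signal falls with dose and the fitted half-maximal concentration is at most twice the highest valid tested dose; inconclusive = flat fit with a moderate signal drop, or unreliable fit; inactive = opposite effect, flat near zero, or potency past limit.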

The molecules below were run against PglD acetyltransferase (Campylobacter jejuni) (UniProt O86157) (assay: inhibition of C. jejuni PglD N-acetyltransferase – biochemical, DTNB absorbance, Campylobacter jejuni, cherry-picked samples, dose response (AID 624110)). Conditions: purified C. jejuni PglD, DTNB absorbance 412 nm; series mostly up to 19.5 µM.
Chain of PglD acetyltransferase (Campylobacter jejuni) (O86157 1-203): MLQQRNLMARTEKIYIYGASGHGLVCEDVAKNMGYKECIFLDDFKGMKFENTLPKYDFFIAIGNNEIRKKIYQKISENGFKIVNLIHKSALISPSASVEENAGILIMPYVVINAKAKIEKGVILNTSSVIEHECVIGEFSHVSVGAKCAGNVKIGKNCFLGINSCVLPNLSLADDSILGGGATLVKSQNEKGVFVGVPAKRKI

outcome, inactive:
O=C(C[C@@H]1CC[C@H]2[C@@H](COC[C@H](O)CN2C(=O)Nc2cccc(F)c2)O1)NCc1ccccc1F
CC(=O)N[C@H]1CC[C@H](CC(=O)NCc2ccc(Cl)cc2)O[C@H]1CO
C/C=C/c1cnc2c(c1)C(=O)N([C@@H](C)CO)C[C@H](C)[C@@H](CN(C)C(=O)c1cccnc1)O2
O=C(N[C@H]1C=C[C@@H](CC(=O)N2CCCCC2)O[C@H]1CO)c1ccc2c(c1)OCO2
CC=Cc1ccc2n(c1=O)C[C@@H]1[C@@H](CO)[C@H](C(=O)NCCOC)[C@H]2N1Cc1nccs1 (mixture of isomers)
Cc1noc(C)c1NC(=O)Nc1cccc2c1O[C@H](CN(C)C(=O)Nc1cccc3ccccc13)[C@@H](C)CN([C@H](C)CO)C2=O
CO[C@@H]1CN(C)C(=O)c2ccc(NS(C)(=O)=O)cc2OC[C@@H](C)N(C(=O)C2CCOCC2)C[C@H]1C
COCC#Cc1cnc2c(c1)C(=O)N([C@@H](C)CO)C[C@H](C)[C@@H](CN(C)C(=O)C1CCC1)O2
O=C(C[C@@H]1CC[C@@H]2[C@H](COC[C@@H](O)CN2Cc2ccc(F)cc2)O1)N1CCc2ccccc2C1
C[C@@H]1CN([C@@H](C)CO)C(=O)c2cc(NC(=O)Nc3ccc(F)cc3)ccc2O[C@@H]1CN(C)CC1CCCCC1
COc1ccc(C#Cc2cnc3c(c2)C(=O)N([C@@H](C)CO)C[C@H](C)[C@H](CN(C)CC2CCCC2)O3)cc1
CO[C@H]1CN(C)C(=O)c2cc(NC(C)=O)ccc2OC[C@@H](C)NC[C@@H]1C
C[C@H]1CN([C@@H](C)CO)C(=O)c2cccc(NC(=O)Nc3ccccc3)c2O[C@H]1CN(C)C
CCC(=O)Nc1ccc2c(c1)OC[C@@H](C)N(Cc1ccccn1)C[C@@H](C)[C@H](OC)CN(C)C2=O
CC(C)NC(=O)N(C)C[C@@H]1Oc2ccc(NC(=O)Cc3cn(C)c4ccccc34)cc2C(=O)N([C@H](C)CO)C[C@H]1C
O=C(C[C@@H]1C[C@@H]2c3cc(NC(=O)NC4CCCCC4)ccc3O[C@@H]2[C@@H](CO)O1)NCc1cccnc1
